High-throughput results (PubChem)
Hits are enriched below; roughly 7.8% of the tested compounds scored in any of these assays.
sEH activator – soluble epoxide hydrolase (human) activation; activation, % at 2 µM; purified human sEH enzymatic activity, activator screen; 0.04% of 91,000 active; P34913; in the data active = activation above about 37%
Target sequence (P34913 whole entry, looked up): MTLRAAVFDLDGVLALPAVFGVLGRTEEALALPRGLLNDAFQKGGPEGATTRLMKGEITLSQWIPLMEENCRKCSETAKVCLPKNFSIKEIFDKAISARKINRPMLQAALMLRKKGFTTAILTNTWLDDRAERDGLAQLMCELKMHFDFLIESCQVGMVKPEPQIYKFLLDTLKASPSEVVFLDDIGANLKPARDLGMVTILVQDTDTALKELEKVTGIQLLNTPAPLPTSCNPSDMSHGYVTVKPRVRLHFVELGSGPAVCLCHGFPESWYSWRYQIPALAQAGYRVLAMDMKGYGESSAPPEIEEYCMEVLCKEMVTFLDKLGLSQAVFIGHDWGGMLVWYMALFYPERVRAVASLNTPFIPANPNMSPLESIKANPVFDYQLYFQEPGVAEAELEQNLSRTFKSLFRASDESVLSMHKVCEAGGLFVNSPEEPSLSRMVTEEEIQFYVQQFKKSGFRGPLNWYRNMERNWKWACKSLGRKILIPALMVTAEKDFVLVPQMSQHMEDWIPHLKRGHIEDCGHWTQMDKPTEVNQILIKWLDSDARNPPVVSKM
PostGolgi ctrl – inhibits growth of the yeast control strain | inhibition, % at 10 µM | efflux-deficient yeast background strain, growth absorbance A615, 16 h | 5% of 98,000 active | AID 738
Cav3 T inh – blocks human Cav3.2 T-type calcium channel. B-score at 10 µM. AID 449739. 4% of 100,000 active. Cav3.2-expressing cells, Fluo-4 calcium fluorescence FDSS; stronger effect = lower value. O95180;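 active = single-dose well whose peak fluorescence ratio is a statistical outlier from its plate by either plate-standardised score or position-corrected B-score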
PostGolgi yeast – growth inhibition of a yeast mutant, post-Golgi transport screen | post-Golgi transport phenotypic cell assay | inhibition, % at 10 µM | 0.9% of 98,000 active | AID 739;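 also: yeast cells grown in 1536-well plates; yeast grown about 18 h at 30C before absorbance read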
sEH inh – inhibitors of human soluble epoxide hydrolase | inhibition, % at 2 µM | 0.34% of 91,000 active | P34913 | AID 707 | recombinant human sEH enzymatic activity assay; in the data active = inhibition above about 80%
Active calls of the source: *; x = not tested or not shown. Rule as the data show it, unless noted: active = inhibition above about 30%; inactive = the rest.

SMILES	sEH activator	PostGolgi ctrl	Cav3 T inh	PostGolgi yeast	sEH inh
CCN(CC)S(=O)(=O)c1ccc(C)c(NC(=O)COC(=O)c2ccc(C)c(S(=O)(=O)N3CCOCC3)c2)c1	-4.2	-1.5	-4.16*	-0.8	5.0
Cn1cccc1-c1nc2ccc(NC(=O)c3ccccc3)cc2[nH]1	-3.6	6.5	-2.95	-4.4	4.8
CCN(CC)C(=O)CSc1nnc(CNc2ccc(F)cc2)n1-c1ccccc1	-6.6	x	0.0534	x	4.9
Cc1cc2cc(C=O)c(Cl)nc2cc1C	-5.8	10.2	-5.89*	2.7	7.7
N#CC(c1ccc(Cl)cc1)c1ncc(C(F)(F)F)cc1Cl (centres undefined)	6.6	1.5	-4.63*	14.3	-4.5
Cc1cccc(/C(N)=N/OC(=O)N2c3ccccc3Sc3ccccc32)c1	5.1	16.9	-4.92*	16.9	-4.6
C=CCn1c(=O)c2c3c(sc2n2c(Nc4ccc(OC)cc4)nnc12)CCCC3	-8.0	32.7*	-0.834	4.6	5.7
COc1ccc(CCNC(=O)COC(=O)c2ccc(Br)o2)cc1	-2.2	2.4	-3.8*	7.3	4.5
O=S(=O)(Nc1ccc2c(c1)CCC2)c1cccs1	x	15.4	-5.58*	-10.8	x
Cn1c(SCC(=O)NC(c2ccccc2)c2ccccc2)nnc1-c1cccs1	-1.0	-0.3	-0.107	12.5	1.7
O=C(NCc1ccc(OC(F)(F)F)cc1)C12CN(Cc3ccccc3)CC1C(c1cccc([N+](=O)[O-])c1)=NO2 (centres undefined)	1.7	6.0	-3.77*	-7.8	-3.8
Cc1ccc(S(=O)(=O)N2CCCC2C(=O)Nc2nc3ccccc3s2)cc1 (centres undefined)	17.3	44.0*	-2.62	-10.5	-14.1
Cc1cccc(Oc2ncnc3oc(-c4ccccc4)cc23)c1C	1.7	10.3	x	-7.3	0.6
Cn1c(NCCCO)nc2c(c1=O)C1(CCCCC1)Cc1ccccc1-2	-0.1	36.0*	-1.85	7.8	-1.9
O=C(Nc1ccccc1)c1cc(N2CCOCC2)nc2ccccc12	-1.1	13.6	0.397	11.2	0.9
Cn1c(=O)[nH]c(=O)c2c1nc(CN1CCN(c3cccc(Cl)c3)CC1)n2Cc1ccccc1Cl	x	51.4*	-0.433	8.4	x
CCCn1c(SCC(=O)Nc2nonc2C)nnc1-c1ccoc1C	-6.3	7.0	1.06	1.0	5.2
COc1ccc(-c2nc(-c3cccs3)c(-c3cccs3)[nH]2)cc1OC	2.1	38.0*	-1.4	16.9	-1.9
Clc1ccc(-c2cnc(Oc3ccccc3)nc2)cc1	-4.7	-7.8	0.0979	33.1*	10.1
O=C(/C=N/O)NCc1ccncc1	6.2	-12.1	-7.99*	7.8	-6.7
CCc1ccc(NC(=O)CSc2nnc(Cc3cccn3C)n2-c2ccc(F)cc2)cc1	x	9.2	-4.15*	-5.1	x
C=CCn1c(NCCO)nc2sc3c(c2c1=O)CCC3	x	19.0	-0.0682	-6.0	x
Clc1ccc(-c2nnc(-c3ccco3)o2)cc1	13.9	1.3	-4.52*	-0.9	-13.9
COc1cc2[nH]c(=S)n(CCCN3CCOCC3)c(=O)c2cc1OC	-10.9	-8.9	1.05	37.7*	12.0
CCn1c(Cc2ccccc2)nnc1SCC(=O)Nc1nc2ccccc2s1	-2.9	-3.4	1.75	-7.5	5.4
SMILES	sEH activator	PostGolgi ctrl	Cav3 T inh	PostGolgi yeast	sEH inh
S=C(NCc1ccco1)N1CCN(C(c2ccccc2)c2ccccc2)CC1	-0.1	27.1	-1.14	-4.8	2.9
O=C1CC2(CCCC2)Oc2ccccc21	x	x	0.986	x	x
O=C(NCc1ccccc1Cl)c1ccc(Cn2cc(C(F)(F)F)ccc2=O)cc1	-87.7	5.5	-0.932	-3.2	88.0*
Cc1ccc(-c2ccc(/C=N\NC(=O)C3C(=O)NCC3c3ccccc3)o2)cc1Cl (centres undefined)	12.7	28.1	-2.97	-4.6	-11.3
C(#Cc1ccccc1)CN1CCN(c2ccccn2)CC1	-4.2	-1.1	-1.27	25.1	5.3
CCCCc1sc(-c2c(C#N)c(N)nc3c2CCCCC3)cc1[N+](=O)[O-]	6.2	18.3	-4.81*	-3.4	-6.3
Cn1c(/N=C/c2cc(Cl)ccc2O)nc2ccccc21	7.4	4.4	-4.83*	3.4	-5.2
Cc1sc(NC(=O)CSC2=NCCS2)nc1-c1ccccc1	1.9	5.9	-4.39*	0.0	-0.5
Cc1ccc(-c2nnn(CC(=O)NC3CCN(Cc4ccccc4)CC3)n2)cc1	-8.1	x	-4.83	x	7.8
O=C(Oc1cc(-c2ccccc2)no1)c1ccc(Cl)cc1	10.7	-8.6	-0.325	2.4	-10.6
CCC1(C)Cc2ccccc2-c2nc(NCCCO)n(-c3ccccc3)c(=O)c21 (centres undefined)	-3.5	15.6	-1.88	2.6	0.9
CCNC(=O)NC(=O)C(C)Sc1nc2cc(C(=O)OC)ccc2c(=O)n1-c1ccccc1 (centres undefined)	12.5	8.9	x	7.7	-12.9
O=C(Nc1ccc(Cl)cc1)c1cccs1	-37.8	15.2	0.000443	23.2	36.6
CCc1ccc(CSc2nccn2-c2ccccc2)cc1	7.7	7.0	-5.4*	0.7	-5.2
O=C(NC12CC3CC(CC(C3)C1)C2)N1CCN(S(=O)(=O)c2ccc(Cl)cc2)CC1	-61.8	23.0	-7.03*	-0.8	63.0
COc1ccc(N2CCN(C(=O)CSc3ccccc3)CC2)cc1	-7.8	13.0	-0.254	-12.3	9.3
CCCCCCCCCCCCN1[C@@H](CC(=O)OC)c2cc(F)ccc2S1(=O)=O	x	x	-0.319	x	x
Cc1cccc(C)c1NC(=O)CSCc1cccc(CSCC(=O)Nc2c(C)cccc2C)n1	12.2	0.9	0.261	-5.2	-10.1
O=C(NCC1CCC(C(=O)O)CC1)c1cccnc1 (centres undefined)	-5.5	0.6	0.413	22.4	4.5
O=C(NC1CCCCC1)C(c1ccco1)N(Cc1cccs1)C(=O)Cn1nnc2ccccc21 (centres undefined)	-8.4	x	x	x	5.4
O=C(O)c1cc(NCc2ccc3c(c2)OCO3)ccc1N1CCOCC1	-9.5	-1.5	0.507	31.9*	7.8
CC(=O)Nc1cccc(C(=O)OC(C(=O)c2ccc(C)cc2)c2ccccc2)c1 (centres undefined)	19.4	33.3*	-0.0288	-10.5	-20.3
C=C(C)c1cccc(C(C)(C)NC(=O)N2CCCCC2CC)c1 (centres undefined)	5.4	4.8	-4.54*	-9.7	-2.6
CC1Cc2ccccc2N1C(=O)COC(=O)c1ccc(S(=O)(=O)N(C)C)cc1 (centres undefined)	7.2	11.1	0.367	30.1*	-6.7
Oc1ccc(Cl)cc1C(C#Cc1ccccc1)N1CCOCC1 (centres undefined)	7.6	20.3	-0.43	-1.5	-4.7
CCc1ccc(N(C(=O)c2csnn2)C(C(=O)NCc2ccccc2)c2ccco2)cc1 (centres undefined)	5.4	-1.2	-2.73	5.6	-4.9
CC(C)NC(=O)c1ccc(OC2CSC2)cc1	-14.2	15.7	0.691	1.1	13.2
Cc1cc2nc(C3CCN(CC4COc5ccccc5O4)CC3)[nH]c2cc1C (centres undefined)	-14.7	34.3*	-6.26*	40.6*	13.6
Cc1c(C(=O)N2CCCc3ccccc32)oc2ccc(S(=O)(=O)N3CCOCC3)cc12	-2.0	13.6	-1.57	2.9	2.5
